USP30 inh = inhibitors of human USP30 deubiquitinase; Ubiquitin carboxyl-terminal hydrolase 30 (Homo sapiens), Q70CQ3; purified USP30, Ub-rhodamine cleavage fluorescence; inhibition, % at 25 µM; hit rate 5.3% among 47,000; AID 1645860, 2021
Target sequence (Q70CQ3 whole entry, looked up): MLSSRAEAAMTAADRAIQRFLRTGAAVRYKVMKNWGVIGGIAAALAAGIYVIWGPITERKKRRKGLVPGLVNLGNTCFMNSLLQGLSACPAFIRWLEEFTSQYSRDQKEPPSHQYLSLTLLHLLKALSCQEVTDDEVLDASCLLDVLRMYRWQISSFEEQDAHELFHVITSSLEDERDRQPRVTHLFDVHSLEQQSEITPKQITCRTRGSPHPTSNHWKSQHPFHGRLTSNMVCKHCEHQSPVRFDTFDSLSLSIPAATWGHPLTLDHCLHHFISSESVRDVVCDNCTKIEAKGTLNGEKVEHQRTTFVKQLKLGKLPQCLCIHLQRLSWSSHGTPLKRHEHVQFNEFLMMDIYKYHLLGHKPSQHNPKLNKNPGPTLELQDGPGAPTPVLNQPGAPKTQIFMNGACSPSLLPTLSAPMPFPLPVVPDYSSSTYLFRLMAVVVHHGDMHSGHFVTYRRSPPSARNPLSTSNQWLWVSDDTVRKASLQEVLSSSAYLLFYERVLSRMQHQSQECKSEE
USP28 inh = inhibitors of human USP28 deubiquitinase; AID 1645857, 2021; purified USP28, Ub-rhodamine cleavage fluorescence, 30 min; Ubiquitin carboxyl-terminal hydrolase 28 (Homo sapiens), Q96RU2; inhibition, % at 25 µM; hit rate 3% among 47,000
USP17 inh = inhibitors of human USP17 deubiquitinase; AID 1645855, 2021; hit rate 6.5% among 47,000; purified USP17, Ub-rhodamine cleavage fluorescence, 3 h; inhibition, % at 50 µM
* = called active by the depositor. Rows were chosen to be rich in hits. Some 11% of all compounds tested hit in one or more screens of this group. No stated cut-off is given here; in the data, active means inhibition above about 30%; inactive means the rest.

For O=C(c1cc(S(=O)(=O)Nc2ccc(Cl)cc2)ccc1Cl)N1CCCc2ccccc21 the results were USP30 inh -159.8, USP28 inh -40.9 and USP17 inh -82.6.
Screening O=C(NCc1ccccc1)c1nc2n(n1)-c1ccccc1S(=O)(=O)N2 returned USP30 inh 33.7*, USP28 inh 11.6 and USP17 inh 2.6.
`CC(C)(C)c1ccc(OCCCC(=O)Nc2ccc(S(=O)(=O)N3CCCC3)cc2)cc1` gave USP30 inh -34.5, USP28 inh -26.1 and USP17 inh -36.8.
Cc1cc(-c2cnc(NCc3ccccc3F)nc2-c2ccco2)on1 was read as USP30 inh -83.1, USP28 inh -24.5 and USP17 inh -24.2.
For Cc1ccccc1CNC(=O)c1ccc(-c2ccc(N3CCCC3)nn2)cc1 the results were USP30 inh -3.3, USP28 inh 4.2 and USP17 inh 47.7*.
CCc1ccc(C2c3c(oc4ccccc4c3=O)C(=O)N2c2nncs2)cc1 (configuration not stated) was read as USP30 inh 2.1, USP28 inh -3.8 and USP17 inh 51.1*.
`Cc1cc(C)n(-c2ccc(C(=O)NCc3ccc(F)cc3)cn2)n1` gave USP30 inh 68.5*, USP28 inh 33.6* and USP17 inh 48.8*.
Screening CN1CCN(C(=O)c2noc3ncnc(N4CCOCC4)c23)CC1 returned USP30 inh 1.5, USP28 inh 12.1 and USP17 inh 15.1.
COc1cccc(Nc2nc(NCCc3ccccc3)nc3c2cnn3C)c1 was read as USP30 inh -35.9, USP28 inh -5.1 and USP17 inh -0.4.
For COc1ccccc1CNC(=O)c1ccccc1OCc1ccc(F)cc1 the results were USP30 inh 37.6*, USP28 inh 29.4 and USP17 inh 27.4.
COc1ccccc1CNC(=O)CCn1c(=O)c2ccccc2n(Cc2ccccc2C#N)c1=O was read as USP30 inh 22.7, USP28 inh 12.5 and USP17 inh 40.2*.
O=C(Cc1cccc(F)c1)NC1CCCN(c2cc(-c3ccncc3)[nH]n2)C1 (configuration not stated) was read as USP30 inh -5.8, USP28 inh -8.8 and USP17 inh -39.0.
For O=C(CSc1nnc2c3ccccc3nc(-c3ccco3)n12)N1CCCc2ccccc21 the results were USP30 inh -13.5, USP28 inh -25.8 and USP17 inh -18.0.
`COc1ccc(N(C(=O)CCCC(=O)Nc2ccccn2)C(C(=O)NC2CCCCC2)c2ccc(Cl)cc2)c(OC)c1` (configuration not stated) gave USP30 inh 19.2, USP28 inh -10.0 and USP17 inh 0.1.
`O=C(Nc1ccc(NS(=O)(=O)c2ccc3c4c(cccc24)CC3)cc1)c1ccccc1` gave USP30 inh -61.1, USP28 inh 0.3 and USP17 inh 50.5*.
`O=C(NCc1ccc(F)cc1)c1ccc(N2CCCC2)nn1` gave USP30 inh 1.4, USP28 inh 13.5 and USP17 inh 33.4*.
`Cc1onc(-c2ccccc2)c1CNS(=O)(=O)c1cccc2nonc12` gave USP30 inh -36.0, USP28 inh 0.1 and USP17 inh -3.9.
Screening O=C(c1cnc2ccccc2n1)N1CCCn2c(nc3ccccc32)C1 returned USP30 inh -6.1, USP28 inh -0.1 and USP17 inh -27.2.
O=C(NCCC1=CCCCC1)c1cc2c(s1)CS(=O)(=O)C2 was read as USP17 inh 22.0.
CCc1cccc(C)c1NC(=O)Cn1c(=O)nc(N(C)c2ccccc2)c2ccccc21 was read as USP30 inh 8.7, USP28 inh 1.5 and USP17 inh 0.5.
`O=C(NC1CC1)c1cc(-c2ccco2)nc2onc(-c3ccccc3)c12` gave USP30 inh -131.3, USP28 inh -9.1 and USP17 inh 31.4*.
Screening Cc1nc(-c2ccc3c(c2)CCN3C(=O)Cc2cccc(F)c2)no1 returned USP30 inh 13.3, USP28 inh 19.4 and USP17 inh 18.0.
Screening COc1ccccc1CN(C(=O)c1ccco1)C(C(=O)NC1CCCC1)c1ccc(Cl)cc1 (configuration not stated) returned USP30 inh 48.2*, USP28 inh 9.7 and USP17 inh 13.0.
`CC(O)CC(=O)OC(C)Cc1cc(O)cc(O)c1C(=O)OC(C)CC(=O)OC(C)Cc1cc(O)cc(O)c1C(=O)OC(C)CC(=O)O` (configuration not stated) gave USP30 inh -8.3, USP28 inh 3.7 and USP17 inh -0.9.
For Cc1ccc(NC(=O)N2CCC3(CC2)Nc2ccccc2-n2cccc23)cc1 the results were USP30 inh -5.3, USP28 inh 6.6 and USP17 inh -8.2.
For Cc1ccccc1Cn1c(=O)n(Cc2ccc(C(=O)NC3CCN(Cc4ccccc4)CC3)cc2)c(=O)c2ccccc21 the results were USP30 inh 28.8, USP28 inh 17.2 and USP17 inh 16.5.
`COc1ccc(C)cc1NC(=O)C1CC(=O)Nc2nc(SCc3ccccc3)nn21` (configuration not stated) gave USP30 inh -5.7, USP28 inh 5.6 and USP17 inh 52.7*.
COc1cccc(N2CCN(C(=O)c3nccnc3NC(=O)c3ccccc3)CC2)c1 was read as USP30 inh 2.7, USP28 inh -2.6 and USP17 inh -0.1.
`COc1cc(OC)cc(C(=O)Nc2ccc3c(c2)Sc2ncccc2C(=O)N3C)c1` gave USP30 inh -65.9, USP28 inh -17.5 and USP17 inh -17.1.
Screening O=C(/C=C/c1ccccc1)N1CCc2[nH]nc(-c3ccc(F)cc3)c2C1 returned USP30 inh -1.2, USP28 inh -1.0 and USP17 inh 0.5.
Cc1cccc(NS(=O)(=O)c2c(C(C)C)nc3sc(C)cn23)c1 was read as USP30 inh 3.9, USP28 inh 6.3 and USP17 inh 3.8.
For c1ccc(-c2cc(-c3csc(-c4ccc5c(c4)OCCO5)n3)on2)cc1 the results were USP30 inh 35.3*, USP28 inh 24.3 and USP17 inh 51.2*.
`O=C(c1ccccc1)c1c(-c2ccccc2)oc2ccc(NS(=O)(=O)c3ccc(Cl)cc3)cc12` gave USP30 inh 26.3, USP28 inh 24.8 and USP17 inh 9.6.
`CC1CCc2noc(C3CCN(C(=O)c4[nH]ncc4Cl)CC3)c2C1` (configuration not stated) gave USP30 inh 22.6, USP28 inh 17.2 and USP17 inh 17.1.
COc1ccc(N2CCN(CC(=O)c3c(-c4ccccc4)n(C)c4ccccc34)CC2)cc1 was read as USP30 inh -6.1, USP28 inh 8.7 and USP17 inh 8.6.
For O=C(Nc1nccs1)C1c2ccccc2C(=O)N(c2ccccc2)C12CCCCC2 (configuration not stated) the results were USP30 inh -8.5, USP28 inh -10.2 and USP17 inh 34.3*.
Cc1[nH]c(C)c(S(=O)(=O)N2CCC(C(=O)Nc3ccccc3)CC2)c1C(=O)N1CCCCC1 was read as USP30 inh 1.6, USP28 inh -5.7 and USP17 inh -14.4.
O=C(NCc1ccccc1Cl)C1CCN(c2ccc(-c3ccccc3)nn2)CC1 was read as USP30 inh 41.1*, USP28 inh 5.8 and USP17 inh 0.6.
Screening Cc1cc(C)nc(C2CCN(C(=O)CCc3nc4ccccc4[nH]3)C2)n1 (configuration not stated) returned USP30 inh -9.6, USP28 inh 1.5 and USP17 inh -0.5.

Assay outcomes: PubChem, Buhrlage Lab, Dana-Farber Cancer Institute and Novartis Institutes for BioMedical Research (Cambridge, Mass)
